Source: PubChem (Broad Institute)
This is one part of a sample in which hits are shown more often than they occur.
ID4 binder – binders of human ID4 protein. P47928. small molecule microarray, Flag-ID4 binding, fluorescence F/B. calls only. actives 1.2% (n = 31,000). AID 624137; call rule not given here;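 further: a binder raises fluorescence above local background on the spot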
Target sequence (P47928 whole entry, looked up): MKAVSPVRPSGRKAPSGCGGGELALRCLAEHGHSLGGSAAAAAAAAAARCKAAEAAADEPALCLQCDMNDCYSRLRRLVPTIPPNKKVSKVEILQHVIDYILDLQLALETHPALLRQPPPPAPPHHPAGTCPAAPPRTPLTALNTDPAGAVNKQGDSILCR
Calls only; n = inactive; + = active, no number.

SMILES	ID4 binder
CC(=O)c1ccc(-n2c(CCC(=O)O)ccc2-c2ccc(F)cc2)cc1	n
Cc1c(Cl)cccc1NC(=O)CNC(=O)c1ccco1	n
COc1cccc(OCC(=O)Nc2ccc(Sc3ccc([N+](=O)[O-])cc3)cc2)c1	n
COc1ccc(-n2nnnc2SCC(=O)Nc2cc(C)c(Cl)cc2OC)cc1	n
CNC[C@@H]1Oc2cc(C#Cc3ccccc3)ccc2S(=O)(=O)N([C@H](C)CO)C[C@H]1C	n
O=C(CSc1nnc(-c2cccs2)n1-c1cccc(C(F)(F)F)c1)c1ccc(F)cc1	n
CCCNC(=O)N(C)C[C@H]1Oc2ncc(-c3ccc(C(=O)N(C)C)cc3)cc2C(=O)N([C@H](C)CO)C[C@H]1C	+
C[C@@H]1CN([C@H](C)CO)C(=O)c2cc(NS(C)(=O)=O)ccc2O[C@@H](C)CCCCO[C@H]1CN(C)Cc1ccccc1	n
CC(CCC(=O)NCC(=O)O)C1CCC2C3CCC4CC(O)CCC4(C)C3CC(O)C12C (stereo unspecified)	n
COc1ccc2ccccc2c1C=C1C(=O)OC2(CCCC2)OC1=O	n
CC(=O)Nc1cccc(NC(=O)c2cccc(Cn3cc(Cl)cn3)c2)c1	n
O=C(C[C@@H]1CC[C@@H](NS(=O)(=O)c2ccccc2)[C@H](CO)O1)NCCN1CCCCC1	n
Cn1nnnc1SCC(=O)Nc1cccc(C(=O)O)c1	n
COc1cccc(NC(=O)CC2C(=O)NC3CCCCC3N2C(=O)c2ccccc2)c1 (stereo unspecified)	+
CN(C(=O)c1ccn[nH]1)C1CC(C)(C)N(C)C(C)(C)C1	n
CNC[C@@H]1Oc2c(NC(=O)c3cnccn3)cccc2C(=O)N([C@@H](C)CO)C[C@@H]1C	+
N#Cc1c(NC(=O)Cn2c(=O)oc3ccccc32)oc(-c2ccccc2)c1-c1ccccc1	+
CC(=O)c1cccc(NC(=O)CN(C)S(=O)(=O)c2ccc(F)cc2)c1	n
CC(=O)N(C)C[C@@H]1Oc2ncc(/C=C/c3ccccc3)cc2C(=O)N([C@@H](C)CO)C[C@@H]1C	n
CNC[C@H]1Oc2ncc(-c3cncnc3)cc2C(=O)N([C@H](C)CO)C[C@@H]1C	n
C[C@@H]1CN([C@H](C)CO)C(=O)c2cc(-c3ccncc3)cnc2O[C@H]1CN(C)Cc1ccc(F)cc1	n
CNC[C@@H]1Oc2cc(Br)ccc2S(=O)(=O)N([C@H](C)CO)C[C@H]1C	n
O=C(CSc1nc(-c2ccccc2)cc(=O)[nH]1)Nc1ccccc1Cl	n
Cc1cc(C)c(OCC(=O)Nc2ncc(I)cc2C)c(Cl)c1	n
COCCOC(=O)N1C(=O)[C@@]2(c3ccccc31)[C@H](C(=O)NC[C@H](O)c1ccccc1)[C@H]1C(=O)O[C@H](c3ccccc3)[C@H](c3ccccc3)N1[C@@H]2c1ccc(OCCO)cc1	n
SMILES	ID4 binder
Cc1ccccc1-c1nc(SCC(=O)Nc2ccc(Br)c(Cl)c2)n[nH]1	n
O=S(=O)(c1ccc2ccccc2c1)N1CCN(Cc2ccc(OCCO)cc2)CC1	n
C[C@@H]1CN([C@H](C)CO)C(=O)c2cc(NS(C)(=O)=O)ccc2O[C@H]1CN(C)C(=O)Nc1ccccc1	n
CCCN(C)C[C@@H]1Oc2ncc(-c3cccc(C(=O)N(C)C)c3)cc2C(=O)N([C@@H](C)CO)C[C@H]1C	+
COc1ccc(S(=O)(=O)Nc2cccc(N(C)S(C)(=O)=O)c2)cc1OC	n
O=C(Cn1c(=O)oc2ccccc21)Nc1ccc(C(=O)O)cc1	n
O=C(NCC(O)c1ccccc1)c1ccc(Cl)c(S(=O)(=O)N2CCOCC2)c1 (stereo unspecified)	n
O=[N+]([O-])c1ccc(OCc2nc(-c3cccnc3)no2)cc1	n
O=C(NCc1ccc(F)cc1)[C@H]1C[C@H]2C(=O)N3CCC[C@H]3C(=O)N2[C@H]1c1cccc(OCCO)c1	+
Cc1ccc(S(=O)(=O)N2CCN(Cc3ccc(OCCO)cc3)CC2)cc1	n
O=C(C1=C[C@@H](c2ccc3c(c2)Cc2ccccc2-3)C[C@@H](OCCCCO)O1)N1CCN(Cc2ccc3c(c2)OCO3)CC1	n
O=C(CSc1nnc(-c2ccncc2)n1-c1ccccc1)c1c[nH]c2ccccc12	n
CSc1ccccc1NC(=O)C(C)NS(=O)(=O)c1ccc(C)cc1 (stereo unspecified)	n
COc1cccc(N2C(=O)C(CC(=O)Nc3ccc(F)cc3)N(C3CCCCC3)C2=O)c1 (stereo unspecified)	n
O=C(CSc1nc(-c2ccccc2)cc(=O)[nH]1)Nc1ccccc1	n
COc1cccc(NC(=O)Cn2cnc3ccccc3c2=O)c1	n
Cc1cc(NC(=O)CN(c2cccc(Cl)c2)S(C)(=O)=O)ccc1Br	n
Cc1cccc(C)c1OCC(=O)NCc1ccccn1	n
O=C(CSC1CC(=O)N(c2cc(Cl)cc(Cl)c2)C1=O)Nc1ccccc1F (stereo unspecified)	n
O=C(COc1ccccc1Br)NCc1cccnc1	n
COc1cc(CCC(O)CC(O)CCc2ccc(O)c(O)c2)ccc1O (stereo unspecified)	n
CO[C@@H]1CN(C)C(=O)c2ccc(NC(C)=O)cc2OC[C@@H](C)N(CCc2ccccc2)C[C@H]1C	+
C[C@H](CO)N1C[C@H](C)[C@H](CN(C)C(=O)Nc2ccccc2F)Oc2ncc(-c3ccc(F)cc3)cc2C1=O	n
O=C(CSc1n[nH]c(-c2ccc(Cl)cc2)n1)c1ccc(Br)cc1	n
C[C@H](CO)N1C[C@H](C)[C@H](CN(C)CC2CC2)OCc2cn(nn2)CCCC1=O	n
SMILES	ID4 binder
O=[N+]([O-])c1ccc(S(=O)(=O)NCc2cccnc2)cc1	n
C[C@H](CO)N1C[C@H](C)[C@H](CN(C)C(=O)Nc2ccc(C(F)(F)F)cc2)Oc2c(NC(=O)Nc3cccc4ccccc34)cccc2C1=O	+
Cc1cccc(NC(=O)CSc2nc3ncnc(N)c3[nH]2)c1	n
CNC[C@@H]1Oc2ncc(C3=CCCC3)cc2C(=O)N([C@@H](C)CO)C[C@@H]1C	n
O=C(NCC(O)CO)[C@@]1(CCS(=O)(=O)c2ccccc2)N=C(c2ccc(OCCCO)cc2)O[C@H]1c1ccccc1 (stereo partly specified)	n
COc1ccc(S(=O)(=O)NCc2ccccc2)cc1-c1nnc2c3ccccc3c(C)nn12	n
Cn1nc(CC(=O)Nc2ccc(OC(=O)c3ccccc3)cc2)c2ccccc2c1=O	n
C[C@H]1CN([C@@H](C)CO)C(=O)c2cc(NC(=O)Cc3cn(C)c4ccccc34)ccc2O[C@H]1CN(C)C(=O)Nc1ccccc1	+
C[C@@H]1CN([C@H](C)CO)C(=O)c2cc(-c3ccc(C(=O)N(C)C)cc3)cnc2O[C@H]1CN(C)C	+
COC(=O)c1c(NC(=S)Nc2ccc([N+](=O)[O-])cc2OC)sc(C)c1C	n
CCC(=O)NC(c1c(C)[nH]n(-c2ccccc2)c1=O)(C(F)(F)F)C(F)(F)F	n
C[C@H]1CN([C@@H](C)CO)C(=O)c2cc(-c3ccc(C(=O)N(C)C)cc3)cnc2O[C@H]1CN(C)C	n
C[C@H]1CN([C@@H](C)CO)C(=O)c2cc(C3=CCCCC3)cnc2O[C@@H]1CN(C)Cc1ccccc1	n
COC(=O)c1sccc1NC(=O)c1cc(-c2ccccn2)nc2ccc(Br)cc12	n
O=C1C(=O)N(Cc2ccco2)C(c2ccccc2)C1C(=O)c1cccs1 (stereo unspecified)	n
COc1ccc(Cl)cc1NC(=O)CN(c1cc([N+](=O)[O-])ccc1C)S(C)(=O)=O	n
Cc1ccc(-c2noc(CSc3nc(C)c(C)c(=O)[nH]3)n2)cc1	n
C[C@H](CO)N1C[C@H](C)[C@@H](CN(C)Cc2ccccc2C(=O)O)Oc2ncc(C3=CCCCC3)cc2C1=O	+
